Screens from PubChem.
Only some compounds are listed: those with a hit (about 22% of all), similar ones and a draw of the others.
LmPK inh – inhibitors of Leishmania mexicana pyruvate kinase; Q27686; purified LmPK, Kinase-Glo ATP luminescence, 1 h; Potency, µM (series often up to 57.5 µM), usual class: inhibitors; hit rate 0.37% among 290,000
Target sequence (Q27686 whole entry, looked up): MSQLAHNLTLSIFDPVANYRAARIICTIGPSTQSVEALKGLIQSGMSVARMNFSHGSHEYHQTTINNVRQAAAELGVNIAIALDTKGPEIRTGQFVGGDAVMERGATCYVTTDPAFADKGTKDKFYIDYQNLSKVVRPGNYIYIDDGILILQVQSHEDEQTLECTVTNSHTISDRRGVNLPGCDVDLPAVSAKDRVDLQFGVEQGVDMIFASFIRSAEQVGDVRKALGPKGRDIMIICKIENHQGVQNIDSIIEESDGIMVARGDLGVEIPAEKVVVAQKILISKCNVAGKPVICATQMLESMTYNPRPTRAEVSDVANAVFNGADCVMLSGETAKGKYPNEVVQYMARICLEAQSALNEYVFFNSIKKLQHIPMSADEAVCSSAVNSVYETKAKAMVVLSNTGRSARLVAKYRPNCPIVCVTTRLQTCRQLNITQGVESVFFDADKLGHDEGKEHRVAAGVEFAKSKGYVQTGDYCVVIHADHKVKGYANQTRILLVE
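0.1 nM LmPK, 0.5 mM PEP, 0.1 mM ADP; 50 mM imidazole pH 7.2, 7 mM MgCl2, 50 mM KCl; 1 h RT. Kinase-Glo luminescence readout, normalized to no-enzyme (full inhibition) and uninhibited wells.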
Pf growth 96h – inhibits malaria parasite growth, 96 h. hit rate 6.9% among 320,000. P. falciparum luciferase reporter growth, 96 h. Potency, µM (titrated, usually from 28.7 µM), usual class: inhibitors
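Compounds incubated with erythrocytes infected by luciferase-expressing P. falciparum (2% hematocrit, 0.05% parasitemia final) for 96 hours, 37 C in 5% CO2. Growth inhibition scored as decreased luciferase luminescence.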
Pf growth 48h – P. falciparum growth inhibition at 48 hours (one generation); Potency, µM (titrated, usually from 28.7 µM), usual class: inhibitors; hit rate 5.9% among 310,000; P. falciparum luciferase growth in erythrocytes, 48 h
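First compound was added to culture medium, then infected red cells at 0.1% parasitemia and 2% hematocrit (final). After incubation at 37 C under 5% CO2, luciferase detection reagent was dispensed and light output recorded.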
Shiga inhibitor – Shiga toxin inhibition | Vero cells, Shiga toxin protein synthesis inhibition reporter | inhibition, % at 38.7 µM | hit rate 9.2% among 290,000 | AID 2315; in the data active = inhibition mostly above about 28%, no sharp cut-off; inactive = mostly below about 43%
CHX counter – counter-screen for Shiga toxin inhibitors: cycloheximide protein synthesis inhibition; cell reporter, cycloheximide protein synthesis inhibition counterscreen; max response, %; hit rate 12% among 300,000; AID 2314; in the data active = max response mostly above about 13%, no sharp cut-off; inactive = mostly below about 14%; also: read at 38.3 µM for the half of the compounds with a filed dose
Of the large screens only hits and unclear results are named; the others gave an inactive call. Unless noted, calls follow the shape of the dose curve; as a rule, active = well fitted inhibition curve with a large enough effect; inconclusive = small, poorly fitted or top-dose-only effect, or another doubt; inactive = no such curve, though single readings can be large or run the other way.

Cc1ccccc1-c1nc(CS(=O)CC(=O)NC2CCCCC2)c(C)o1 (stereo not drawn)	none
Cc1ccc(N2C(=O)[C@@H]3[C@H](C2=O)[C@H]2C=CC=NN2[C@@H]3C(=O)Nc2ccccc2)cc1	Pf growth 96h inconclusive, Pf growth 48h inconclusive, CHX counter 16.5
O=C(Cc1ccccc1)N/N=C/c1ccc([N+](=O)[O-])s1	Pf growth 96h 8.28µM, Pf growth 48h 7.38µM, Shiga inhibitor 111.5
CC/C(=N\NC(=O)c1ccc(Br)cc1)c1ccccc1	none
Cc1ccccc1CCN1CCCC(CN(C)C(=O)c2ccc3ncccc3c2)C1 (stereo not drawn)	Pf growth 96h inconclusive, Pf growth 48h inconclusive
Cc1ccc(-c2nn(-c3ccccc3)cc2C(=O)NCC2CCCO2)cc1 (stereo not drawn)	Pf growth 48h inconclusive (no result: LmPK inh, Shiga inhibitor, CHX counter)
CCN1CCN(c2ccc(S(=O)(=O)N3CCCCC3)cc2NC(=O)c2cccc(OC(F)F)c2)CC1	Pf growth 96h 10.4µM, Pf growth 48h inconclusive (no result: LmPK inh, Shiga inhibitor, CHX counter)
CC(=O)NCCC(=O)Nc1nc(-c2ccccc2Cl)cs1	none
COc1ccccc1NC(=O)CSc1nnnn1-c1ccc(C(=O)O)cc1	Pf growth 96h 11.7µM
COc1ccccc1CNC(=O)C1CCC(CNS(=O)(=O)c2ccc(F)cc2)CC1 (stereo not drawn)	none
O=C(NCC1CCCO1)c1cc(C(=O)C2CCCCC2)c[nH]1 (stereo not drawn)	Pf growth 96h inconclusive, Pf growth 48h inconclusive
Cc1cc(C)cc(NC(=S)NCC2CCN(C(C)c3ccccc3)C2)c1 (stereo not drawn)	Pf growth 96h 5.22µM, Pf growth 48h inconclusive
O=C(CSc1nnc(-c2ccc(F)cc2)o1)c1ccc2c(c1)OCCO2	CHX counter 18.2 (no result: Pf growth 96h)
CCC1(c2ccc(F)cc2)NC(=O)N(CC(=O)Nc2ccc(C)c(S(=O)(=O)N3CCOCC3)c2)C1=O (stereo not drawn)	none
CCc1cccc2c(C(=O)CSc3nnc(C4CC4)o3)c[nH]c12	none (no result: LmPK inh, Shiga inhibitor, CHX counter)
C/C(=N\NC(=O)C1CCCN(S(=O)(=O)c2ccccc2)C1)c1ccccn1 (stereo not drawn)	Pf growth 48h 2.33µM
CN(CC(=O)NCCc1ccccc1)S(=O)(=O)c1cccc2nsnc12	Pf growth 96h 8.3µM
O=C(N/C(=C/c1ccc(Br)cc1)C(=O)N1CCCCC1)c1ccccc1F	Pf growth 48h inconclusive
CCN(Cc1ccccc1)C(c1ccc(C)cc1)c1nnnn1C(C)(C)C (stereo not drawn)	Pf growth 96h 8.3µM (no result: Pf growth 48h)
C#CC(CC)(CC)NC(=S)Nc1ccc(S(N)(=O)=O)cc1	Shiga inhibitor 44, CHX counter 12
COc1ccc2[nH]c(C(=O)N3CCC(n4nccc4NC(=O)C4CC4)CC3)c(C)c2c1	Pf growth 48h inconclusive
CC(=O)NC(C)c1nc2ccccc2n1CC(=O)NC(C)CCc1ccccc1 (stereo not drawn)	Pf growth 96h inconclusive
Cc1nn(-c2ccccc2)c(Cl)c1CN(C(=O)CCl)c1cccc2ccccc12	Pf growth 96h inconclusive, Pf growth 48h 3.7µM, CHX counter 12
CC1CCC(C(C)C)C(OC(=O)Cn2c(-c3ccccc3)[n+](C)c3ccccc32)C1 (stereo not drawn)	Pf growth 48h 0.465µM
c1ccc(SCCOCCn2cncn2)cc1	none (no result: Pf growth 96h)
CCCNC(=O)c1csc2c1CCCCC2	none
Oc1ccc(/C=N/Nc2cccc3cccnc23)c(O)c1	Shiga inhibitor 102, CHX counter 59
Cc1cccc(-n2ncc3c2CCCC3NC(=O)Cn2cccn2)c1C (stereo not drawn)	CHX counter 19
COc1ccccc1NC=C1C(=O)OC2(CCCCC2)OC1=O	CHX counter 31
CCOC(=O)Cn1ncc(-c2ccccc2)c1N	Pf growth 96h inconclusive, Shiga inhibitor 68, CHX counter 29
CC(C)(C)c1cnnn1-c1ccc(/C=N/Nc2ccc([N+](=O)[O-])cc2)cc1	Pf growth 48h 11.7µM
Cc1ccc2oc(-c3ccc(NC(=O)c4ccncc4)cc3O)nc2c1	Shiga inhibitor 44.4, CHX counter 28.6
Cc1ccc(C(=O)CCNc2cccc(Br)c2)o1	none
Nc1nc(CN2CCN(c3ccccc3F)CC2)nc(N2CCCc3ccccc32)n1	none
CS(=O)(=O)N(CC(=O)N1CCCCC1)c1cccc(F)c1	none
CC(=O)c1ccc(N(CC(=O)NC2CCCC2)C(=O)c2csnn2)cc1	none
c1ccc(CN2CCN(c3ncccn3)CC2)cc1	none
COc1ccc(/C=c2/sc3n(c2=O)C(c2ccccc2OC)C2=C(N=3)c3ccccc3CC2)cc1O (stereo not drawn)	Pf growth 96h 2.33µM, Pf growth 48h 2.08µM
COc1ccc(OC)c(S(=O)(=O)N2CCC(C(=O)N3CCc4ccccc4C3)CC2)c1	none
COc1ccc(C2=Nn3c(nnc3C3CCCCC3)SC2)cc1OC	Pf growth 96h 4.65µM (no result: Pf growth 48h)
O=C(NCC(=O)N(c1ccc(F)cc1)C(C(=O)NC1CCCC1)c1ccncc1)c1ccco1 (stereo not drawn)	none
CCN(CC1CCCN(CCc2cccc(OC)c2)C1)C(=O)c1ccoc1 (stereo not drawn)	Pf growth 96h inconclusive
CCC(C(=O)Nc1ccc(S(=O)(=O)Nc2ncccn2)cc1)c1ccccc1 (stereo not drawn)	Pf growth 96h inconclusive, Pf growth 48h inconclusive
CC(C(=O)Nc1ccc(N2CCOCC2)cc1)N1C(=O)NC(C)(C)C1=O (stereo not drawn)	none (no result: LmPK inh, Shiga inhibitor, CHX counter)
Cc1ccc(NC2CCCN(C(=O)c3cccs3)C2)cc1C (stereo not drawn)	none
C(=N\N1CCN(Cc2cccc3ccccc23)CC1)/c1cccs1	none
CC(=O)N1CCC(C(=O)Nc2ccc(S(=O)(=O)N3CCCCC3)cc2)CC1	none
CSc1ccccc1OCc1cc(C(=O)N(C)Cc2ccncn2)no1	Shiga inhibitor 105, CHX counter 49
CCN1CCCC1CN(Cc1cc2cc(C)cc(C)c2[nH]c1=O)C(=O)Nc1ccccc1OC (stereo not drawn)	Pf growth 48h 9.28µM
Oc1cccc(/C=N/Nc2cc(N3CCOCC3)nc(N3CCOCC3)n2)c1	CHX counter 19
CC(=O)Nc1ccc(-c2csc(NCc3ccccc3)n2)cc1	Shiga inhibitor 61.8, CHX counter 25.1
Cc1noc(C)c1C(=O)N1CCCc2ccccc21	none
CSc1ncccc1C(=O)Nc1cccc(S(=O)(=O)N2CCCCC2)c1	Pf growth 96h 10µM, Pf growth 48h 12µM (no result: LmPK inh, Shiga inhibitor, CHX counter)
O=C(c1ccco1)N1CCN(c2c([N+](=O)[O-])nn(-c3cccc(Cl)c3)[n+]2[O-])CC1	Pf growth 96h inconclusive, CHX counter 14.5
O=C(Nc1ccc(-c2nnn(CC(=O)N3CCN(C(=O)c4ccco4)CC3)n2)cc1)c1ccccc1F	Shiga inhibitor 84, CHX counter 51
Cc1ccc(NC(=O)NCc2ccc3[nH]c(C)cc3c2)cc1	Shiga inhibitor 41
